Screening data deposited in PubChem BioAssay by National Center for Advancing Translational Sciences (NCATS).
MARV entry inh – Marburg virus entry inhibition | Marburg virus pseudotype entry/binding inhibition, cell-based | AID 720532 | hit rate 6.5% among 18,000 | Potency, µM (top dose mostly 49.2 µM), without a hit: at the top dose activity change, negative = inhibition, most hits filed as inhibitors
LASV entry inh – inhibitors of Lassa virus binding or entry into cells | hit rate 4.1% among 18,000 | Lassa virus pseudotyped entry inhibition, cell-based qHTS | Potency, µM (titrated, usually from 49.2 µM), inactives show at the top dose activity change, negative = inhibition, most hits filed as inhibitors
The depositor's hits bear a star; ! = repeats disagree; [ ] = remark or other dose. Shown are actives, neighbours in structure and some others; about 8% of the full set was active somewhere. The call rests on the fitted dose curve; tested in HEK293 cells. On the % scale 0 is the no-effect control and ±100 the full control effect; potency means the concentration at half of the fitted maximal effect.

For CC[C@@]1(O)C[C@H](O[C@H]2C[C@H](N(C)C)[C@H](O[C@H]3C[C@H](O)[C@H](O[C@H]4CCC(=O)[C@H](C)O4)[C@H](C)O3)[C@H](C)O2)c2c(cc3c(c2O)C(=O)c2c(O)cccc2C3=O)[C@H]1C(=O)OC the results were MARV entry inh inconclusive and LASV entry inh 8.9µM*.
COc1cccc(-c2cc(=O)c3cc(NC(=O)c4ccc(N(C)C)cc4)ccc3[nH]2)c1 was read as MARV entry inh 4µM* and LASV entry inh inconclusive.
For COCc1ccc(CN2CCOc3ccc(C4=CCCCC4)cc3C2)o1 the results were MARV entry inh -21% and LASV entry inh 2%.
Screening Nc1nc(NCC2CCC(CNS(=O)(=O)c3cccc4ccccc34)CC2)nc2ccccc12 (configuration not stated) returned MARV entry inh 11µM* and LASV entry inh inconclusive.
CC(C)OC(=O)Nc1ccc2nc(-c3cscn3)[nH]c2c1 was read as MARV entry inh -1% and LASV entry inh 28µM*.
For COc1ccc(COc2cc(-c3cccc(OC)c3)nc3ccc(NC(=O)c4ccc(Cl)cc4)cc23)cc1 the results were MARV entry inh -18% and LASV entry inh -29%.
For C=CCC12OC3(OC)CC1[C@H](C)[C@@H](c1ccccc1)C2[C@]3(O)CC=C (some centres not stated) the results were MARV entry inh 6%[8.59 µM] and LASV entry inh -1%[8.59 µM].
For CC(CN1c2ccccc2Sc2ccc(S(=O)(=O)N(C)C)cc21)N(C)C (configuration not stated) the results were MARV entry inh inconclusive and LASV entry inh -5%.
C=CCN1C=C2C(=O)C(C)(OC(=O)C3CCCC3)C(=O)C=C2C=C1c1ccsc1 (configuration not stated) was read as MARV entry inh 21%[8.59 µM] and LASV entry inh -7%[8.59 µM].
Screening COc1ccccc1C1CN(Cc2c(O)cccc2OC)Cc2ccccc2O1 (configuration not stated) returned MARV entry inh 2% and LASV entry inh -15%.
`N=c1ccn2c(n1)OC1C(O)C(CO)OC12` (configuration not stated) gave MARV entry inh 0.71µM* and LASV entry inh inconclusive.
`CC(C)[C@H](NC(=O)[C@H](CCC(N)=O)NC(=O)CNC(=O)[C@@H]1CCCN1C(=O)[C@H](Cc1ccc(O)cc1)NC(=O)CN)C(=O)O` gave MARV entry inh -10% and LASV entry inh -3%.
Cc1cc2nc(N3CCC(NC(C)c4nc(-c5ccccn5)no4)CC3)nc(C)c2cc1C (configuration not stated) was read as MARV entry inh -28% and LASV entry inh -2%.
Screening COc1ccc(C2CC(=O)c3ccc(OC)cc3O2)cc1 (configuration not stated) returned MARV entry inh -5% and LASV entry inh 2%.
CCCCC1=CC2=C(c3ccco3)C(=O)C(C)(OC(=O)c3ccc(Cl)nc3)C(=O)C2=CO1 (configuration not stated) was read as MARV entry inh -4% and LASV entry inh 2%.
COc1ccc(CN2CCOc3ccc(CN4CCC(O)(c5cccnc5)CC4)cc3C2)cc1OC was read as MARV entry inh inconclusive and LASV entry inh -4%.
COc1cc(C(=O)N2CCCCCCC2)cc(OC)c1OC was read as MARV entry inh -5% and LASV entry inh -20%.
Screening O=P(O)(O)OC(CO)CO returned MARV entry inh -11% and LASV entry inh -26%.
COc1cccc(-n2ncc3c(NN=Cc4ccncc4)ncnc32)c1 was read as MARV entry inh -20% and LASV entry inh 50%.
Screening O=C(CCCN1CCN(c2ccc(F)cc2)CC1)NC1c2ccccc2CSc2ccccc21 (configuration not stated) returned MARV entry inh 14µM* and LASV entry inh -29%.
For C[C@@]1(C(=O)O)NCCc2cc(O)c(O)cc21 the results were MARV entry inh 8.9µM* and LASV entry inh -17%.
`COc1ccc(CCCO[C@@H](Cn2ccnc2)c2ccc(OC)cc2)cc1` gave MARV entry inh inconclusive and LASV entry inh -28%.
CCCCC/C=C\C/C=C\C/C=C\CCCCCCC(=O)NC(C)C(=O)O (configuration not stated) was read as MARV entry inh -4% and LASV entry inh 3%.
Cc1c(C(=O)NN2CCCCC2)nn(-c2ccc(Cl)cc2Cl)c1-c1ccc(Cl)cc1 was read as MARV entry inh 14µM* and LASV entry inh 16µM*.
`C[C@]12C=CC(=O)C=C1CC[C@@H]1[C@@H]2[C@@H](O)C[C@@]2(C)[C@H]1CC[C@]2(O)C(=O)CO` gave MARV entry inh -3% and LASV entry inh -8%.
`O[C@@H]1CN(CC2CCCCC2)[C@@H](c2ccccc2)C[C@@H]1n1cc(C2CC2)nn1` gave MARV entry inh inconclusive and LASV entry inh -27%.
COC(=O)Nc1nc2ccc(C(=O)c3cccs3)cc2[nH]1 was read as MARV entry inh 1.1µM*! and LASV entry inh inconclusive.
`CCS(=O)(=O)NCc1c(C)ncc2c1CCN(C(=O)c1csc(-c3cccs3)n1)C2` gave MARV entry inh 4% and LASV entry inh -23%.
Screening CCc1cc(-c2cnnn2CCc2c[nH]c3ccccc23)ccc1-c1cn(CC(C)C)nn1 returned MARV entry inh 12% and LASV entry inh inconclusive.
For O=C(O)C1CC(C2CCCCN2)CN2CCCCC12 (configuration not stated) the results were MARV entry inh -5% and LASV entry inh -7%.
O=c1cccc2n1CC1CC2CN(CCO)C1 (configuration not stated) was read as MARV entry inh -1% and LASV entry inh -1%.
`COC(=O)[C@@]1(C=C2c3ccc(F)cc3[C@@H](OC)[C@@H]2C)[C@@H]2Oc3ccccc3[C@@H]21` gave MARV entry inh -17%[8.59 µM] and LASV entry inh 1%[8.59 µM].
Screening C[C@@H]1C[C@H](C)C[C@H](C)[C@@H](O)CC(=O)O[C@H]([C@H]2CCC[C@H]2C(=O)O)C/C=C/C=C(/C#N)[C@H](O)[C@@H](C)C1 returned MARV entry inh 10µM* and LASV entry inh inconclusive.
`CCCCCCCC/C=C\CCCCCCCC(=O)N[C@@H](CO)Cc1ccc(O)cc1` gave MARV entry inh inconclusive and LASV entry inh 28µM*.
`CC(C)CC1C(=O)N2CCCC2C2(O)O[C@@](NC(=O)C3C=C4c5cccc6[nH]c(Br)c(c56)CC4N(C)C3)(C(C)C)C(=O)N12` (some centres not stated) gave MARV entry inh 10µM* and LASV entry inh inconclusive.
Screening CC(C)C[C@H]1C(=O)N2CCC[C@@H]2[C@]2(O)O[C@](NC(=O)[C@H]3C=C4c5cccc6[nH]c(Br)c(c56)C[C@H]4N(C)C3)(C(C)C)C(=O)N12 returned MARV entry inh 5%[17.8 µM] and LASV entry inh -6%[17.8 µM].
For CC(C)C[C@@H](/C=C/S(C)(=O)=O)NC(=O)[C@H](CC(C)C)NC(=O)[C@H](CC(C)C)NC(=O)OCc1ccccc1 the results were MARV entry inh inconclusive and LASV entry inh 1.1µM*.
O=c1[nH]cnc2c1ncn2[C@H]1CC[C@@H](CO)O1 was read as MARV entry inh 24% and LASV entry inh -17%.
For O=C1CC(c2ccc(O[C@@H]3OC(CO)[C@@H](O)C(O)C3O)cc2)Oc2cc(O)ccc21 (some centres not stated) the results were MARV entry inh 24% and LASV entry inh -13%.
CN(C)c1ccc(-c2nccc(NCc3ccccc3)n2)cc1 was read as MARV entry inh inconclusive and LASV entry inh -18%.
Screening CCCCCCCCCCCCCCCC(=O)OCCC1CCN(CCCN2c3ccccc3Sc3ccc(S(=O)(=O)N(C)C)cc32)CC1 returned MARV entry inh -13% and LASV entry inh 21%.
`COC(=O)C1(C(=O)OC)Cc2conc2[C@@H]1c1ccccc1` gave MARV entry inh inconclusive and LASV entry inh 7%[8.59 µM].
`COc1cc2ncnc(Nc3cccc(Br)c3)c2cc1OC` gave MARV entry inh 3% and LASV entry inh -20%.
For CC(C)[C@H](NC(=O)[C@H](CCCCN)NC(=O)[C@@H](NC(=O)[C@@H]1CCCN1C(=O)[C@H](CCCN=C(N)N)NC(=O)[C@H](CCCN=C(N)N)NC(=O)[C@H](CCCCN)NC(=O)[C@H](CCCCN)NC(=O)CNC(=O)[C@@H](NC(=O)[C@@H]1CCCN1C(=O)[C@@H](N)CCCCN)C(C)C)C(C)C)C(=O)N[C@@H](Cc1ccc(O)cc1)C(=O)N1CCC[C@H]1C(=O)O the results were MARV entry inh 13% and LASV entry inh -3%.
For C/C=C(\C)C(=O)OC1CC(OC(C)=O)[C@@]2(C(=O)OC)COC3C2[C@@]12CO[C@](O)(C(=O)OC)C2[C@](C)(C12OC1(C)C1CC2OC2OC=C[C@]21O)C3O (some centres not stated) the results were MARV entry inh 1% and LASV entry inh 1%.
Screening Cc1ccc(CNc2ncnc3sc(C(=O)N4CCCCC4c4cccnc4)c(C)c23)o1 (configuration not stated) returned MARV entry inh 7% and LASV entry inh 22%.
